From ChEMBL document CHEMBL4513146, “CO-ADD screening of Karazin Kharkiv National University (Ukraine) compounds”
Potency and affinity values are given separately.

What follows are molecules tested on Candida albicans. Settings: Concentration 32 ug.mL-1; ASSAY_TEST Inhibition of Fungal Growth; detection method Absorption (OD530).

Cc1ccc(N(Cc2cccc(C)c2)S(=O)(=O)c2cccn3c(C)nnc23)cc1 was tested. Which Inhibition did it give?
Its Inhibition is 4.46%.

With CC(C)Sc1ccc2nn(CC(=O)Nc3ccc(F)cc3Cl)c(=O)n2n1 as the molecule, how does the Inhibition read?
Its Inhibition is 3.44%.

Which Inhibition does the source give for COc1ccc(C(C)NC(=O)CCc2nnc3ccc(-c4ccc(C)c(C)c4)nn23)cc1OC (stereo not given) here?
Its Inhibition is 3.04%.

For Cc1ccc(-c2ccc3nn(CC(=O)Nc4ccc(Br)cc4F)c(=O)n3n2)cc1, which Inhibition is on record?
The Inhibition was 3.52%.

With Cc1ccc(NC(=O)Cn2nc3c4cc(-c5ccc(Cl)cc5)nn4ccn3c2=O)cc1F as the molecule, how does the Inhibition read?
Its Inhibition is -0.67%.

For CCOc1ccc(-n2ccn3c(SCC(=O)Nc4ccc(CC)cc4)nnc3c2=O)cc1, which Inhibition is on record?
The Inhibition was 2.31%.

How did the Inhibition turn out when CCCCOc1ccc(-c2cc3c4nnc(SCC(=O)Nc5cc(C)ccc5C)n4ccn3n2)cc1 was run?
The Inhibition was 5.83%.

Cc1ccc(NC(=O)Cn2nc3c(N4CCCC(C)C4)nccn3c2=O)cc1C (stereo not given) was tested. Which Inhibition did it give?
The Inhibition was 1.72%.

With COc1cccc(Sc2nc3ccccc3n3c(=O)n(CC(=O)N4CCCc5ccccc54)nc23)c1 as the molecule, how does the Inhibition read?
Its Inhibition is 0.71%.

How did the Inhibition turn out when CC(C)Sc1ccc2nn(CC(=O)Nc3ccc(Br)cc3F)c(=O)n2n1 was run?
Its Inhibition is -0.59%.

CCCCOc1ccc(-c2cc3c4nnc(SCC(=O)Nc5ccc(C)c(F)c5)n4ccn3n2)cc1 was tested. Which Inhibition did it give?
The Inhibition was 11.03%.

With Cc1oc(-c2ccccc2)nc1CSc1nc2ccccc2n2c(C(C)C)nnc12 as the molecule, how does the Inhibition read?
The Inhibition was 6.41%.

How did the Inhibition turn out when COc1ccccc1-n1ccn2c(SCC(=O)Nc3ccc(F)cc3F)nnc2c1=O was run?
The Inhibition was 0.36%.

How did the Inhibition turn out when Cc1ccc(-n2ccn3c(=O)n(Cc4ccccc4Cl)nc3c2=O)cc1C was run?
The Inhibition was 3.38%.

How did the Inhibition turn out when Cc1nnc2c(=O)n(CC(=O)Nc3ccc(F)cc3F)c3ccccc3n12 was run?
The Inhibition was -0.68%.

How did the Inhibition turn out when O=C(Cn1nc2n(CCc3ccccc3)c(=O)c3ccccc3n2c1=O)Nc1ccc2c(c1)OCO2 was run?
Its Inhibition is 15.71%.

With O=C(CSc1nc2ccccc2n2cnnc12)Nc1cc(C(F)(F)F)ccc1Cl as the molecule, how does the Inhibition read?
Its Inhibition is 15.89%.

Which Inhibition does the source give for Cc1nnc2c(S(=O)(=O)N(Cc3ccc(F)cc3)c3ccc(F)c(F)c3)cccn12 here?
The Inhibition was 8.25%.

Which Inhibition does the source give for Cc1cccc(Sc2nc3ccccc3n3c(=O)n(CC(=O)Nc4c(C)cc(C)cc4C)nc23)c1 here?
Its Inhibition is 0.56%.

Which Inhibition does the source give for COc1ccc(NC(=O)Cn2nc3ccc(-c4ccc(Cl)cc4)nn3c2=O)cc1OC here?
Its Inhibition is -2.47%.

Which Inhibition does the source give for COc1ccc(NC(=O)Cn2nc3c(Sc4ccccc4)nccn3c2=O)cc1Cl here?
Its Inhibition is 0.73%.

Which Inhibition does the source give for COc1ccc(-c2cc3c4nn(CC(=O)Nc5cc(Cl)ccc5C)c(=O)n4ccn3n2)cc1 here?
The Inhibition was 1.63%.

Which Inhibition does the source give for COc1cccc(Cn2nc3ccc(-c4ccccc4)nn3c2=O)c1 here?
Its Inhibition is 2.39%.

How did the Inhibition turn out when CC(C)CCn1c(=O)c2sccc2n2c(=O)n(CC(=O)N(C)c3ccccc3)nc12 was run?
Its Inhibition is -2.64%.

Which Inhibition does the source give for C=Cc1ccc(CN(c2cccc(F)c2)S(=O)(=O)c2ccc3nnc(C)n3c2)cc1 here?
Its Inhibition is 1.51%.

CCc1ccccc1Sc1nccn2c(=O)n(CC(=O)NCc3cccs3)nc12 was tested. Which Inhibition did it give?
The Inhibition was 4.04%.

COc1ccccc1-n1ccn2c(SCC(=O)NCc3ccc(Cl)cc3)nnc2c1=O was tested. Which Inhibition did it give?
The Inhibition was 4.77%.

With Cc1cc(C)cc(N(Cc2c(F)cccc2Cl)S(=O)(=O)c2cccn3cnnc23)c1 as the molecule, how does the Inhibition read?
Its Inhibition is 3.71%.

For CCc1ccc(N(Cc2ccccc2C)S(=O)(=O)c2cccn3c(CC)nnc23)cc1, which Inhibition is on record?
Its Inhibition is 4.38%.

With Cc1c(Cl)cccc1-n1ccn2c(=O)n(Cc3ccc(Cl)cc3)nc2c1=O as the molecule, how does the Inhibition read?
The Inhibition was 1.02%.

With CCCCOc1ccc(-c2cc3c4nnc(SCC(=O)Nc5ccc(Cl)cc5)n4ccn3n2)cc1 as the molecule, how does the Inhibition read?
Its Inhibition is 2.71%.

For O=C(Cn1nc2ccc(-c3ccccc3)nn2c1=O)Nc1ccc(Cl)c(C(F)(F)F)c1, which Inhibition is on record?
Its Inhibition is 14.71%.

For CCc1ccccc1Sc1nccn2c(=O)n(CC(=O)Nc3ccc(OC)c(Cl)c3)nc12, which Inhibition is on record?
Its Inhibition is 13.19%.

Which Inhibition does the source give for O=C(Cn1nc2c(SC3CCCCC3)nccn2c1=O)N1CCN(c2ccccc2)CC1 here?
The Inhibition was 1.71%.

CCCCn1c(=O)c2sccc2n2c(SCc3cccc(C(F)(F)F)c3)nnc12 was tested. Which Inhibition did it give?
The Inhibition was 0.84%.

Cc1ccc(Oc2nccn3c(=O)n(CC(=O)Nc4ccc(Br)cc4F)nc23)cc1 was tested. Which Inhibition did it give?
The Inhibition was 2.18%.

How did the Inhibition turn out when CCc1ccc(N(Cc2cc(F)cc(F)c2)S(=O)(=O)c2cccn3c(C)nnc23)cc1 was run?
Its Inhibition is 0.73%.

For COc1cccc(CNC(=O)Cn2nc3c4cc(-c5cc(C)ccc5C)nn4ccn3c2=O)c1OC, which Inhibition is on record?
Its Inhibition is -1.47%.

How did the Inhibition turn out when CCc1nnc2ccc(S(=O)(=O)N(Cc3cccc(OC)c3)c3ccc(F)cc3)cn12 was run?
Its Inhibition is 1.64%.

How did the Inhibition turn out when CCc1ccc(N(Cc2cccc(Cl)c2)S(=O)(=O)c2cccn3c(C)nnc23)cc1 was run?
Its Inhibition is 9.1%.

What follows are molecules tested on Cryptococcus neoformans. Settings: Concentration 32 ug.mL-1; ASSAY_TEST Inhibition of Fungal Growth; detection method Resazurin; Absorption (OD600-OD570); plate type 384well; NBS; CORNING #3640.

With Cc1ccc(N(Cc2cccc(C)c2)S(=O)(=O)c2cccn3c(C)nnc23)cc1 as the molecule, how does the Inhibition read?
Its Inhibition is -6.62%.

Which Inhibition does the source give for CC(C)Sc1ccc2nn(CC(=O)Nc3ccc(F)cc3Cl)c(=O)n2n1 here?
Its Inhibition is -6.24%.

COc1ccc(C(C)NC(=O)CCc2nnc3ccc(-c4ccc(C)c(C)c4)nn23)cc1OC (stereo not given) was tested. Which Inhibition did it give?
The Inhibition was -6.29%.

With Cc1ccc(-c2ccc3nn(CC(=O)Nc4ccc(Br)cc4F)c(=O)n3n2)cc1 as the molecule, how does the Inhibition read?
The Inhibition was -13.83%.

For Cc1ccc(NC(=O)Cn2nc3c4cc(-c5ccc(Cl)cc5)nn4ccn3c2=O)cc1F, which Inhibition is on record?
Its Inhibition is -19.64%.

For CCOc1ccc(-n2ccn3c(SCC(=O)Nc4ccc(CC)cc4)nnc3c2=O)cc1, which Inhibition is on record?
The Inhibition was -18.11%.

Which Inhibition does the source give for CCCCOc1ccc(-c2cc3c4nnc(SCC(=O)Nc5cc(C)ccc5C)n4ccn3n2)cc1 here?
Its Inhibition is -10.24%.

How did the Inhibition turn out when Cc1ccc(NC(=O)Cn2nc3c(N4CCCC(C)C4)nccn3c2=O)cc1C (stereo not given) was run?
The Inhibition was -9.99%.

For COc1cccc(Sc2nc3ccccc3n3c(=O)n(CC(=O)N4CCCc5ccccc54)nc23)c1, which Inhibition is on record?
Its Inhibition is -20.75%.

How did the Inhibition turn out when CC(C)Sc1ccc2nn(CC(=O)Nc3ccc(Br)cc3F)c(=O)n2n1 was run?
The Inhibition was -7.06%.

For CCCCOc1ccc(-c2cc3c4nnc(SCC(=O)Nc5ccc(C)c(F)c5)n4ccn3n2)cc1, which Inhibition is on record?
Its Inhibition is -15.89%.

For Cc1oc(-c2ccccc2)nc1CSc1nc2ccccc2n2c(C(C)C)nnc12, which Inhibition is on record?
Its Inhibition is -7.85%.

Which Inhibition does the source give for COc1ccccc1-n1ccn2c(SCC(=O)Nc3ccc(F)cc3F)nnc2c1=O here?
The Inhibition was -9.49%.

How did the Inhibition turn out when Cc1ccc(-n2ccn3c(=O)n(Cc4ccccc4Cl)nc3c2=O)cc1C was run?
The Inhibition was -10.75%.

Which Inhibition does the source give for Cc1nnc2c(=O)n(CC(=O)Nc3ccc(F)cc3F)c3ccccc3n12 here?
The Inhibition was -30.11%.

Which Inhibition does the source give for O=C(Cn1nc2n(CCc3ccccc3)c(=O)c3ccccc3n2c1=O)Nc1ccc2c(c1)OCO2 here?
The Inhibition was -16.57%.

Which Inhibition does the source give for O=C(CSc1nc2ccccc2n2cnnc12)Nc1cc(C(F)(F)F)ccc1Cl here?
Its Inhibition is -19.78%.

How did the Inhibition turn out when Cc1nnc2c(S(=O)(=O)N(Cc3ccc(F)cc3)c3ccc(F)c(F)c3)cccn12 was run?
The Inhibition was -10.38%.

For Cc1cccc(Sc2nc3ccccc3n3c(=O)n(CC(=O)Nc4c(C)cc(C)cc4C)nc23)c1, which Inhibition is on record?
Its Inhibition is -23.88%.

With COc1ccc(NC(=O)Cn2nc3ccc(-c4ccc(Cl)cc4)nn3c2=O)cc1OC as the molecule, how does the Inhibition read?
The Inhibition was -11.98%.

Which Inhibition does the source give for COc1ccc(NC(=O)Cn2nc3c(Sc4ccccc4)nccn3c2=O)cc1Cl here?
Its Inhibition is 2.33%.

Which Inhibition does the source give for COc1ccc(-c2cc3c4nn(CC(=O)Nc5cc(Cl)ccc5C)c(=O)n4ccn3n2)cc1 here?
Its Inhibition is -6.61%.

With COc1cccc(Cn2nc3ccc(-c4ccccc4)nn3c2=O)c1 as the molecule, how does the Inhibition read?
Its Inhibition is -3.25%.

Which Inhibition does the source give for CC(C)CCn1c(=O)c2sccc2n2c(=O)n(CC(=O)N(C)c3ccccc3)nc12 here?
Its Inhibition is -16.67%.

Which Inhibition does the source give for C=Cc1ccc(CN(c2cccc(F)c2)S(=O)(=O)c2ccc3nnc(C)n3c2)cc1 here?
The Inhibition was -6.84%.

How did the Inhibition turn out when CCc1ccccc1Sc1nccn2c(=O)n(CC(=O)NCc3cccs3)nc12 was run?
The Inhibition was -9.94%.

How did the Inhibition turn out when COc1ccccc1-n1ccn2c(SCC(=O)NCc3ccc(Cl)cc3)nnc2c1=O was run?
Its Inhibition is -6.31%.

For Cc1cc(C)cc(N(Cc2c(F)cccc2Cl)S(=O)(=O)c2cccn3cnnc23)c1, which Inhibition is on record?
The Inhibition was -5.6%.

Which Inhibition does the source give for CCc1ccc(N(Cc2ccccc2C)S(=O)(=O)c2cccn3c(CC)nnc23)cc1 here?
Its Inhibition is -7.67%.

How did the Inhibition turn out when Cc1c(Cl)cccc1-n1ccn2c(=O)n(Cc3ccc(Cl)cc3)nc2c1=O was run?
Its Inhibition is -15.09%.

Which Inhibition does the source give for CCCCOc1ccc(-c2cc3c4nnc(SCC(=O)Nc5ccc(Cl)cc5)n4ccn3n2)cc1 here?
Its Inhibition is -15.55%.

How did the Inhibition turn out when O=C(Cn1nc2ccc(-c3ccccc3)nn2c1=O)Nc1ccc(Cl)c(C(F)(F)F)c1 was run?
The Inhibition was -8.29%.

For CCc1ccccc1Sc1nccn2c(=O)n(CC(=O)Nc3ccc(OC)c(Cl)c3)nc12, which Inhibition is on record?
The Inhibition was 0.67%.

How did the Inhibition turn out when O=C(Cn1nc2c(SC3CCCCC3)nccn2c1=O)N1CCN(c2ccccc2)CC1 was run?
Its Inhibition is -1.45%.

How did the Inhibition turn out when CCCCn1c(=O)c2sccc2n2c(SCc3cccc(C(F)(F)F)c3)nnc12 was run?
The Inhibition was -14.78%.

How did the Inhibition turn out when Cc1ccc(Oc2nccn3c(=O)n(CC(=O)Nc4ccc(Br)cc4F)nc23)cc1 was run?
Its Inhibition is -6.11%.

CCc1ccc(N(Cc2cc(F)cc(F)c2)S(=O)(=O)c2cccn3c(C)nnc23)cc1 was tested. Which Inhibition did it give?
The Inhibition was -2.77%.

Which Inhibition does the source give for COc1cccc(CNC(=O)Cn2nc3c4cc(-c5cc(C)ccc5C)nn4ccn3c2=O)c1OC here?
The Inhibition was -13.57%.

For CCc1nnc2ccc(S(=O)(=O)N(Cc3cccc(OC)c3)c3ccc(F)cc3)cn12, which Inhibition is on record?
Its Inhibition is -8.65%.

For CCc1ccc(N(Cc2cccc(Cl)c2)S(=O)(=O)c2cccn3c(C)nnc23)cc1, which Inhibition is on record?
Its Inhibition is -5.8%.
